Assay results: PubChem BioAssay (NCI)
This is part of a sample that, as a whole, favours compounds with a hit. Of some 83,000 tested, about 20% had one in any assay.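 Step 1: grow cells in 96-well plates. Step 2: add test compound at a single concentration. Step 3: incubate 48 h. Step 4: record percent growth.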 Activity calls are given as the source filed them. Rule for the calls: active = growth percent below 10; inactive = the rest.

Tests used:
Experiment in all cases: NCI-60 one-dose screen, 48 h (100 = growth as untreated, 0 = no growth, -100 = all killed)
Settings in all cases: 10 µM unless noted
NCI-H23 lung = tested on: NCI-H23 lung
NCI-H226 lung = tested on: NCI-H226 lung
NCI-H322M lung = tested on: NCI-H322M lung
HOP-62 NSCLC = tested on: HOP-62 NSCLC
NCI-H460 lung = tested on: NCI-H460 lung
HOP-92 NSCLC = tested on: HOP-92 NSCLC
NCI-H522 lung = tested on: NCI-H522 lung
A549/ATCC NSCLC = tested on: A549/ATCC NSCLC
786-0 renal = tested on: 786-0 renal
COLO 205 colon = tested on: COLO 205 colon

Measured: growth

CC(C)(C)OC(=O)NCc1ccc(CNc2c([N+](=O)[O-])cnc3ccccc23)cc1
inactive: NCI-H23 lung 46.2% | NCI-H226 lung 55.2% | NCI-H322M lung 91.6% | HOP-62 NSCLC 58.5% | NCI-H460 lung 70.1% | HOP-92 NSCLC 32.1% | NCI-H522 lung 62.4% | A549/ATCC NSCLC 72.2% | 786-0 renal 73.8% | COLO 205 colon 80.1%

N#Cc1c(-c2cccs2)c(C#N)c(=O)n(Cc2nc3ccccc3[nH]2)c1N
inactive: NCI-H23 lung 90.7% | NCI-H226 lung 87% | NCI-H322M lung 98.5% | HOP-62 NSCLC 93.3% | NCI-H460 lung 101% | HOP-92 NSCLC 95.2% | NCI-H522 lung 95.1% | A549/ATCC NSCLC 103% | 786-0 renal 103% | COLO 205 colon 111%

O=C1[C@@H]2Cc3c([nH]c4ccccc34)[C@@H](c3ccc(Cl)cc3)N2C(=O)CN1C1CCN(Cc2c(F)cccc2F)CC1
active: HOP-92 NSCLC -0.363% | COLO 205 colon 7.17%
inactive: NCI-H23 lung 48.8% | NCI-H226 lung 60.6% | NCI-H322M lung 66.2% | HOP-62 NSCLC 54.1% | NCI-H460 lung 22.5% | NCI-H522 lung 36.7% | A549/ATCC NSCLC 31.6% | 786-0 renal 45.2%

CC(=O)N1N=C(c2cc3ccccc3oc2=O)CC1c1cn(-c2ccccc2)nc1-c1ccc(C)cc1 (stereo not given)
inactive: NCI-H23 lung 100% | NCI-H226 lung 94.8% | NCI-H322M lung 101% | HOP-62 NSCLC 93% | NCI-H460 lung 104% | HOP-92 NSCLC 105% | NCI-H522 lung 97.4% | A549/ATCC NSCLC 97.3% | 786-0 renal 103% | COLO 205 colon 103%

CCCCN1C(=O)/C(=c2\sc3n(c2=O)C2C(NN=3)N(CC)C(=O)N2CC)c2cc(C)ccc21 (stereo not given)
inactive: NCI-H23 lung 95.5% | NCI-H226 lung 87.3% | NCI-H322M lung 88.1% | HOP-62 NSCLC 108% | NCI-H460 lung 102% | HOP-92 NSCLC 86.5% | NCI-H522 lung 88.3% | A549/ATCC NSCLC 91.4% | 786-0 renal 94.4% | COLO 205 colon 94%

Cc1nc(/N=C(N)/N=C(\N)c2cccc(Br)c2)sc1C
inactive: NCI-H23 lung 59.7% | NCI-H226 lung 73.1% | NCI-H322M lung 86.2% | HOP-62 NSCLC 50% | NCI-H460 lung 30.1% | HOP-92 NSCLC 88% | NCI-H522 lung 45.7% | A549/ATCC NSCLC 56.8% | 786-0 renal 75.2% | COLO 205 colon 55.6%

O=c1c2cc(-c3ccc(F)cc3F)ccc2n(O)c(=O)n1-c1cccc(C(F)(F)F)c1
inactive: NCI-H226 lung 14.3% | 786-0 renal 30.9% | COLO 205 colon 73.9%
active: NCI-H23 lung -2.77% | NCI-H322M lung 5.99% | HOP-62 NSCLC -9.23% | NCI-H460 lung 6.68% | HOP-92 NSCLC -30% | NCI-H522 lung -14.2% | A549/ATCC NSCLC 6.74%

NS(=O)(=O)c1ccc(Nc2nc(Nc3ccccc3)nc(N3N=C(c4ccc(Cl)cc4)CC3c3ccc(Cl)cc3)n2)cc1 (stereo not given)
inactive: NCI-H23 lung 54.8% | NCI-H226 lung 55.1% | NCI-H322M lung 64.5% | HOP-62 NSCLC 75.8% | NCI-H460 lung 20.1% | HOP-92 NSCLC 75% | NCI-H522 lung 83.6% | A549/ATCC NSCLC 66.7% | 786-0 renal 65.8%
active: COLO 205 colon 8.73%

Clc1ccc2c(N/N=C/c3c[nH]c4ccccc34)ccnc2c1
active: NCI-H23 lung -88.2% | NCI-H226 lung -52.1% | NCI-H322M lung -89.9% | HOP-62 NSCLC -75.1% | NCI-H460 lung -87.2% | HOP-92 NSCLC -88.7% | NCI-H522 lung -77.6% | A549/ATCC NSCLC -24.3% | 786-0 renal -89.8% | COLO 205 colon -85.4%

CCCCCN1C(=O)/C(=c2\sc3n(c2=O)C2C(NN=3)N(CC)C(=O)N2CC)c2cccc(C)c21 (stereo not given)
inactive: NCI-H23 lung 70% | NCI-H226 lung 42.4% | NCI-H322M lung 82.7% | HOP-62 NSCLC 44.2% | NCI-H460 lung 30.9% | HOP-92 NSCLC 70.2% | NCI-H522 lung 30.4% | A549/ATCC NSCLC 68.6% | 786-0 renal 76% | COLO 205 colon 38.7%

N#Cc1nc(-c2ccc(Cl)cc2)oc1N1CCC(S(=O)(=O)N2CCOCC2)CC1
inactive: NCI-H23 lung 96.5% | NCI-H226 lung 94.6% | NCI-H322M lung 92.2% | HOP-62 NSCLC 94.6% | NCI-H460 lung 103% | HOP-92 NSCLC 100% | NCI-H522 lung 87.2% | A549/ATCC NSCLC 99.9% | 786-0 renal 93.5% | COLO 205 colon 116%

COc1ccc2c(c1)c(-c1nn3cc(-c4ccncc4)nc3s1)cn2C
inactive: NCI-H23 lung 88.7% | NCI-H226 lung 88.6% | NCI-H322M lung 85.4% | HOP-62 NSCLC 67% | NCI-H460 lung 53.1% | HOP-92 NSCLC 11.6% | NCI-H522 lung 68.9% | A549/ATCC NSCLC 98.7% | 786-0 renal 93% | COLO 205 colon 81.5%

N/C(=N\C(N)=N\c1nc2ccccc2s1)c1ccc(Cl)cc1
inactive: NCI-H23 lung 75.1% | NCI-H226 lung 77.8% | NCI-H322M lung 88.3% | NCI-H460 lung 52.5% | HOP-92 NSCLC 84.6% | NCI-H522 lung 80.8% | A549/ATCC NSCLC 20.9% | 786-0 renal 102% | COLO 205 colon 104%
active: HOP-62 NSCLC 1.11%

Cc1ccc(-c2nc(SCC(=O)c3ccccc3)nc(Nc3ccc(S(N)(=O)=O)cc3)c2C#N)cc1
inactive: NCI-H23 lung 34.5% | NCI-H226 lung 71.4% | NCI-H322M lung 99.5% | HOP-62 NSCLC 26.2% | NCI-H460 lung 65.2% | HOP-92 NSCLC 37.6% | NCI-H522 lung 87.1% | A549/ATCC NSCLC 87.4% | 786-0 renal 46.3% | COLO 205 colon 101%

CC(=C(c1ccc(OCCCN(C)C)cc1)c1ccc(OCCCN(C)C)cc1)c1ccc(Cl)cc1
inactive: NCI-H23 lung 84.8% | NCI-H226 lung 95.5% | NCI-H322M lung 95.1% | HOP-62 NSCLC 99.5% | NCI-H460 lung 99.6% | HOP-92 NSCLC 77.9% | NCI-H522 lung 94.1% | A549/ATCC NSCLC 79.8% | 786-0 renal 87.4% | COLO 205 colon 96.6%

Cc1ncn(-c2ccc(/C=N/Nc3ccnc4cc(Cl)ccc34)cc2)c1C
inactive: NCI-H23 lung 54.1% | NCI-H226 lung 94.1% | NCI-H322M lung 45.5% | HOP-62 NSCLC 102%
active: NCI-H460 lung -52.3% | HOP-92 NSCLC -28.2% | NCI-H522 lung -66.2% | A549/ATCC NSCLC 0.0933% | 786-0 renal -89.4% | COLO 205 colon -96.5%

Cc1ccc(Nc2nc(SC(C)C)nc(-c3ccccc3)c2C#N)cc1
inactive: NCI-H23 lung 86.1% | NCI-H226 lung 76.1% | NCI-H322M lung 70.7% | HOP-62 NSCLC 72.2% | NCI-H460 lung 95.2% | HOP-92 NSCLC 80.7% | NCI-H522 lung 83.7% | A549/ATCC NSCLC 96.2% | 786-0 renal 92.2% | COLO 205 colon 112%

C/C(=C(\c1ccc(O)cc1)c1ccc(OCCN2CCCCCC2)cc1)c1ccc(Cl)cc1
active: NCI-H23 lung -80.3% | NCI-H226 lung -64.1% | NCI-H322M lung -18.9% | HOP-62 NSCLC -82.5% | NCI-H460 lung -55.9% | HOP-92 NSCLC -86.8% | NCI-H522 lung -86.9% | A549/ATCC NSCLC -72.4% | 786-0 renal -77.4% | COLO 205 colon -63.4%

NC(N)=NS(=O)(=O)c1ccc(N=Nc2c(N)nn(-c3ccc([N+](=O)[O-])cc3[N+](=O)[O-])c2N)cc1
inactive: NCI-H23 lung 98.1% | NCI-H226 lung 93.3% | NCI-H322M lung 92.9% | HOP-62 NSCLC 104% | NCI-H460 lung 107% | HOP-92 NSCLC 88.2% | NCI-H522 lung 97.2% | A549/ATCC NSCLC 103% | 786-0 renal 103% | COLO 205 colon 106%

O=C(/C=C/c1cccc(Br)c1)c1cccc(OCCCCOc2cccc(C(=O)/C=C/c3cccc(Br)c3)c2)c1
inactive: NCI-H23 lung 98% | NCI-H226 lung 103% | NCI-H322M lung 103% | HOP-62 NSCLC 107% | NCI-H460 lung 100% | HOP-92 NSCLC 115% | NCI-H522 lung 98.1% | A549/ATCC NSCLC 98.8% | 786-0 renal 106% | COLO 205 colon 115%

CC[C@H](CC[C@@H](C)[C@H]1CC[C@H]2[C@@H]3CC(=O)C4=CC(=O)/C(=C/c5ccc([N+](=O)[O-])cc5)C[C@]4(C)[C@H]3CC[C@]12C)C(C)C
inactive: NCI-H23 lung 103% | NCI-H226 lung 103% | NCI-H322M lung 103% | HOP-62 NSCLC 104% | NCI-H460 lung 106% | HOP-92 NSCLC 114% | NCI-H522 lung 97.4% | A549/ATCC NSCLC 99% | 786-0 renal 99% | COLO 205 colon 118%

Cc1ccc(C(=O)Nc2ccc(CNCCN3CCNCC3)c(C(F)(F)F)c2)cc1C#Cc1cnc2cccnn12
active: NCI-H23 lung 4.87% | HOP-62 NSCLC -48.8% | NCI-H460 lung -44.9% | HOP-92 NSCLC -28.2% | NCI-H522 lung -33.9% | 786-0 renal -70.2% | COLO 205 colon -53.2%
inactive: NCI-H226 lung 97.1% | NCI-H322M lung 55.3% | A549/ATCC NSCLC 16%

O=C1C(N2CCN(c3ccccc3)CC2)=C(Cl)C(=O)c2ncccc21
active: NCI-H522 lung -16.2%
inactive: NCI-H23 lung 46.3% | NCI-H226 lung 91.3% | NCI-H322M lung 95.2% | HOP-62 NSCLC 63.9% | NCI-H460 lung 38.7% | HOP-92 NSCLC 128% | A549/ATCC NSCLC 91.5% | 786-0 renal 105% | COLO 205 colon 65.2%

CC1=C(C)C(=O)C(Nc2cccc(C)c2)=C(Br)C1=O
inactive: NCI-H23 lung 85.1% | NCI-H226 lung 92.2% | NCI-H322M lung 98.4% | HOP-62 NSCLC 90.7% | NCI-H460 lung 103% | NCI-H522 lung 94.6% | A549/ATCC NSCLC 101% | 786-0 renal 107% | COLO 205 colon 126%
active: HOP-92 NSCLC -35.5%

C#CCOc1cccc(/C(N)=N/C(N)=N/c2nc3ccccc3s2)c1
inactive: NCI-H23 lung 50.2% | NCI-H226 lung 68.1% | NCI-H322M lung 96.3% | NCI-H460 lung 90.5% | HOP-92 NSCLC 125% | NCI-H522 lung 96.9% | A549/ATCC NSCLC 10.8% | 786-0 renal 107% | COLO 205 colon 119%
active: HOP-62 NSCLC -36.3%

COc1cc2cc(Oc3ccc(NC(=O)c4cc(C(F)(F)F)cc(C(F)(F)F)c4)cc3)c(C)nc2cc1OCCN1CCOCC1
inactive: NCI-H23 lung 66.9% | NCI-H226 lung 70.3% | NCI-H322M lung 98% | HOP-62 NSCLC 88.6% | NCI-H460 lung 61.6% | HOP-92 NSCLC 44.8% | NCI-H522 lung 58.1% | A549/ATCC NSCLC 61.4% | 786-0 renal 25.3% | COLO 205 colon 66.7%
